According to ChEMBL document CHEMBL3988442, “University of Dundee, Small-Polar-MMV Screening Library” (2021):
The campaign covered roughly 48,000 compounds. About 13,000 (27%) showed an effect of 50% or more. The list shows a part of the results.

What follows are compounds tested on Wolbachia pipientis (assay: Anti-Wolbachia Cell-Based Screen). Details: 5 µM.
Type: functional
Parameters: scale not given: in the data most compounds retested in dose-response had high values

| SMILES | Percent Effect [%] |
| --- | --- |
| CN(Cc1ccccc1)CC(C)(C)NC(=O)c1ccon1 | 7.047 |
| COc1cc(CN2CC[C@@]3(CCCO3)[C@@H](O)C2)ccc1F | -7.237 |
| Cc1noc(CN(Cc2ccc3c(c2)OCO3)C2CCCC2)n1 | 3.676 |
| COC(=O)c1ccc2nc(CO[C@H]3CN(CC4CC4)C[C@H]3F)[nH]c2c1 | 5.552 |
| CCCS(=O)(=O)N(C)C(=O)CCc1ccsc1 | -1.511 |
| CC(C)NC(=O)c1cc(-c2ccc(S(C)(=O)=O)cc2)c2cnn(C)c2n1 | 110.4 |
| Cc1ncsc1C(=O)N1CCn2nc(CN3CCSCC3)cc2C1 | -3.157 |
| Cc1nc(CN(C)C2CCCN(c3cccnn3)C2)no1 (stereo unspecified) | -8.023 |
| Cn1nc(C2CCNC2)c2c(C(=O)NC3CC3)cc(C3CC3)nc21 (stereo unspecified) | 110 |
| CCCNC(=O)CCNC(=O)N1CCc2c(F)ccc(F)c2C1 | -1.074 |
| Cc1[nH]c2c(C)ccc(C)c2c1CC(=O)NCCCNc1cccnc1 | -12.73 |
| COCCOc1ncccc1C(=O)Nc1ccc(-n2cncn2)c(F)c1 | -9.189 |
| NC(=O)C(NC(=O)CCc1ccc(Cl)s1)c1ccccc1 (stereo unspecified) | 7.544 |
| Cn1ccnc1CN1CCN(CC(O)c2ccc(F)cc2)CC1 (stereo unspecified) | 154.5 |
| CCC(=O)NCC(c1ccc(SC)cc1)N1CCc2sccc2C1 (stereo unspecified) | 101.9 |
| CCN1CCCC1CN(Cc1ccoc1)CC1CCN(CCOC)CC1 (stereo unspecified) | 3.887 |
| Cc1nn(C)c(Cl)c1C1CCCN1Cc1nc(-c2ccco2)no1 (stereo unspecified) | 77.16 |
| COCCn1cnc2ccc(NC(=O)C(C)C)cc2c1=O | 110.7 |
| CC(C)c1nc(CNC2CCCN(c3cccnn3)C2)no1 (stereo unspecified) | 9.914 |
| Cn1ccnc1SCCNc1ccnc(C(F)(F)F)n1 | 2.447 |
| CCC(C)(CC(=O)O)NC(=O)Cc1ccccc1F (stereo unspecified) | -2.363 |
| O=C1O[C@@H]2CN(CCc3ccccc3)C[C@@H]2N1CCCN1CCOCC1 | -3.811 |
| O=C(O)C(F)(F)F.O=C(O)C(F)(F)F.O=C(O)c1cc2c(nc1N1CCCC1)CCN(C1CCOCC1)CC2 | -7.138 |
| O=C(NCC(O)c1cccs1)c1sccc1OC(F)F (stereo unspecified) | 2.411 |

| SMILES | Percent Effect [%] |
| --- | --- |
| Cc1cccc(N(C)Cc2nc3c(cnn3C)c(=O)[nH]2)c1C | -8.766 |
| CCc1n[nH]c(C2CN(C(=O)c3cscn3)CCO2)n1 (stereo unspecified) | 131.5 |
| CCc1nnsc1C(=O)N1CCN(CC(O)C(C)(C)C)CC1 (stereo unspecified) | 3.041 |
| O=C1CCCCCN1CCc1nc(-c2cccnn2)no1 | 101.6 |
| Fc1ccc(CN2CCC3(CCN(Cc4nccs4)CC3)C2)cc1.O=C(O)C(F)(F)F.O=C(O)C(F)(F)F | -8.456 |
| O=C(CCc1ccncc1)Nc1ccc(OCC2CC2)cc1 | 33.82 |
| Cc1nc(C2CCN(C(=O)c3cscn3)CC2)c2sccn12 | 123.8 |
| NC(=O)NCC1CCCCN1C(=O)c1cc(F)cc(F)c1 (stereo unspecified) | 94.01 |
| COc1ccc(OCCNC(=O)c2ccc3c(=O)[nH][nH]c(=O)c3c2)cc1 | 4.909 |
| Cn1cccc1C(O)CNC(=O)COc1ccc(Cl)cc1Cl (stereo unspecified) | 19.06 |
| CCNc1cc2c(nn1)CCN(C(=O)C1COc3ccccc3O1)C2 (stereo unspecified) | -8.562 |
| Cc1ncc2c(n1)CN(CC(=O)Nc1c(C)nn(C)c1C)CC2 | 114.4 |
| CC(CC#N)NC(=O)c1cc(Br)c2c(c1)OCCO2 (stereo unspecified) | 3.147 |
| N#CCCCS(=O)(=O)NC1(c2ccc(F)cc2)CC1 | 94.21 |
| CC(NC(=O)c1cc(N2CCNC2=O)ccc1F)c1ccc(F)cc1 (stereo unspecified) | -0.5858 |
| Cc1cc(C)c2c(c1)C1(CC(=O)Nc3c1cnn3C(C)C)C(=O)N2 (stereo unspecified) | -4.592 |
| CCOC(=O)N1CCC(C(=O)c2cc(F)ccc2F)CC1 | -8.485 |
| CCCc1nc(N(C)CCN2CCCCCC2)c2cnn(C)c2n1 | 11.67 |
| Cc1cc(C)nc(N2CCC(c3ccnc(N(C)C)n3)CC2)n1 | 86.89 |
| Cn1cc(CN(Cc2ccccn2)Cc2ccccc2Cl)cn1 | 107.7 |
| CC(=O)N1CCn2c(COCc3csc(C)n3)cnc2C1C (stereo unspecified) | 17.55 |
| CC(Cn1cccn1)NC(=O)NCc1cccs1 (stereo unspecified) | -5.342 |
| Cc1nccn1C1CCCN(C(=O)c2ccc(N(C)C)nn2)C1 (stereo unspecified) | 121.5 |
| CCCn1cc(NC(=O)c2cccc(CN3CC[C@H](O)C3)c2)nn1 | 12.98 |

| SMILES | Percent Effect [%] |
| --- | --- |
| CCCNC(=O)c1ccc(NC(=O)NC(C)c2ccccn2)cc1 (stereo unspecified) | -5.222 |
| O=C1NCCCC1NC(=O)C1(c2cccc(Cl)c2)CCC1 (stereo unspecified) | -14.19 |
| Cc1cc(C(=O)N[C@H]2CC[C@@]3(CCC(=O)N3C)CC2)no1 | -27.57 |
| CCCNc1ncc(-c2cc(C3CC3)nc(N)c2C#N)cn1 | 97.87 |
| O=C(O)C(F)(F)F.O=C(O)C(F)(F)F.c1cncc(COCc2nnc3n2CCN(Cc2ccoc2)C3)c1 | 7.608 |
| CC(C)(C)c1nc(CNC2CCCN(c3cccnn3)C2)no1 (stereo unspecified) | -17.48 |
| COc1cc(CN2C[C@H](OC)[C@]3(CCCO3)C2)ccc1F | 93.9 |
| Cc1nnc(CN(C)Cc2ccc(C(=O)Nc3sccc3C#N)cc2)o1 | 8.936 |
| Cl.NCC(=O)N1CCCC1c1n[nH]cc1-c1ccccc1F (stereo unspecified) | 132.3 |
| CCN(C)C(=O)c1cc(-c2cn(C(C)C)cn2)n2ccccc12 | 4.681 |
| C/C=C(\C)CN1C[C@H](c2cccc(OC)c2)[C@@H](N)C1 | 1.044 |
| Cc1cc(CNC(=O)c2cnoc2C)c(C)o1 | 146.4 |
| CCCOC(C)Cn1ccc2[nH]c(=O)c(C#N)cc2c1=O (stereo unspecified) | -62.19 |
| Cc1nnc(NCc2cccc(OCc3ccccn3)c2)c(C#N)c1C | 115.9 |
| CN(C)[C@@H]1CO[C@H](CNC(=O)c2cccs2)[C@H]1O | 5.998 |
| CC(C)(C)c1nnc(CN2CCOC(Cn3cccn3)C2)o1 (stereo unspecified) | -7.281 |
| Cc1nc2c(c(NCCc3nc(C)c(Cl)s3)n1)CCNCC2 | 2.221 |
| Cc1noc(C(C)N2CCN(CCn3ccccc3=O)CC2)n1 (stereo unspecified) | 1.866 |
| CCc1noc(CNC2CCCN(Cc3noc(C4CC4)n3)C2)n1 (stereo unspecified) | 122.3 |
| Cc1ccc2cnn(CCC(=O)Nc3c(C)nn(C)c3C)c2c1 | -9.349 |
| CCCc1nc(CN2CCOC(CNc3cccnn3)C2)cs1 (stereo unspecified) | 6.887 |
| Cc1ccc(OCC(=O)NCc2ccccc2F)nc1 | -9.663 |
| COc1ccccc1C1CNC(=O)c2nc(-c3c(C)n[nH]c3C)[nH]c2C1 (stereo unspecified) | -21.26 |
| O=C(NCC(F)F)N1CCC(n2ccc(C(F)(F)F)n2)CC1 | 4.357 |

| SMILES | Percent Effect [%] |
| --- | --- |
| Cn1cc(CN2C[C@@H](NC(=O)c3cscn3)[C@H]3OCCC[C@H]32)cn1.O=C(O)C(F)(F)F.O=C(O)C(F)(F)F | -10.62 |
| Cc1ccccc1CCC1CCCN(Cc2c(C)[nH]c(=O)[nH]c2=O)C1 (stereo unspecified) | 11.3 |
| CN(Cc1ccc(OCC(=O)N2CCOCC2)cc1)S(C)(=O)=O | -1.865 |
| CCCN(C)C(=O)c1cc(Br)cc(S(=O)(=O)N2CCOCC2)c1F | 6.063 |
| COC(=O)c1ccc(N(C)C2CCC2)nn1 | -14.02 |
| COc1ccc(-c2nccn2CC(O)CN2CCCC2)c(F)c1 (stereo unspecified) | 5.429 |
| Cc1nc(C)n(CC2CCCN(Cc3nc(C4CC4)no3)C2)n1 (stereo unspecified) | 2.839 |
| O=C(c1cc(C2CC2)[nH]n1)N1CCN(Cc2ccncc2)CC1 | 106.7 |
| COc1ncccc1C(=O)N1CCCC(n2ccnc2C)C1 (stereo unspecified) | 125.3 |
| Cc1cnc(CCNC(Cc2ccncc2)C(F)(F)F)s1 (stereo unspecified) | 4.089 |
| CCN1CCN(S(=O)(=O)N2CCC(OC)CC2)[C@H]2CS(=O)(=O)C[C@H]21 | -12.77 |
| Cc1nc(CN(C)C2CCN(CCC(=O)N3CCOCC3)C2)no1 (stereo unspecified) | 118.2 |
| CC(C)c1nc(C(=O)N2C[C@H](C(C)C)[C@@H](N)C2)cs1 | -1.889 |
| CC(C)Cc1cc(NC(=O)c2ccncc2)n(C)n1 | 97.89 |
| O=C(O)c1ccc(OC2CCOCC2)cc1 | 3.994 |
| Cc1ccc(CC(=O)N2CC[C@@H]3NC(=O)CC[C@@H]32)cc1 | -5.727 |
| Cc1nc(C(=O)N2C[C@@H]3CN(S(C)(=O)=O)CCO[C@@H]3C2)cs1 | -14.32 |
| O=C1CC2(CCN(Cc3ccc(C(F)(F)F)nc3)CC2)CN1 | -10.7 |
| Cc1cccnc1CN1CCN(Cc2ccc(-c3cc[nH]n3)o2)CC1 | 0.5837 |
| Cc1cc(C(=O)NC2CCc3c(ccc(=O)n3CCN(C)C)C2)no1 (stereo unspecified) | 93.45 |
| O=C(NC1CC1)[C@@H]1CCO[C@@H]2CCN(C3CCCC3)C[C@H]21 | -4.337 |
| CC(C)[C@H]1COC(=O)N1Cc1noc(-c2ccccc2)n1 | -3.7 |
| O=C(c1ccccc1)N1C[C@@H]2CC[C@H](C1)N(Cc1cc(F)ccc1Cl)C2 | -19.41 |
| CN(C)c1nccc(C2CCN(c3ncccn3)CC2)n1 | 131.2 |
